Vaccinia Venus: vaccinia inhibition (Venus reporter). actives 0.46% (n = 330,000). AID 720580. Vaccinia virus Venus reporter expression, fluorescence. Potency, µM (top dose mostly 36.5 µM), for inactives: top-dose activity change, negative = inhibition, hits mostly inhibitors; calls by dose curve; tested in A549 cells; also: potency is read from the fitted curve at half-maximal effect; nearly all actives have a fitted effect of over 30% in size
Tb PYK inh: blocks Trypanosoma brucei pyruvate kinase. TbPYK enzyme, Kinase-Glo Plus ATP luminescence, 45 min. Potency, µM (doses to about 76.8 µM), for the others: top-dose activity, negative = inhibition, actives largely listed as inhibitors. actives 0.12% (n = 410,000). AID 624173; also: potency is read from the fitted curve at half-maximal effect; nearly all actives have a fitted effect of over 50% in size
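Enzyme and substrate buffer are dispensed first and compound is pin-transferred. ADP at 130 uM final then starts the reaction, which runs 45 min at room temperature. Detection reagent is added for 10 min before luminescence is imaged.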
HCMV inh: inhibitors of human cytomegalovirus; HFF cells, HCMV-luciferase reporter, 72 h; active compounds read low; activity change, negative = inhibition, % at 57.5 µM; actives 4.5% (n = 410,000); in the data active = activity change below about -60%; inconclusive = no clear call, values can overlap the other calls; inactive = above about -39%
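Two-dose cell screen: HFF monolayers treated with compounds and infected with luciferase-expressing HCMV at 1 PFU/cell, 72 h at 37C, then lysed for luciferase measurement.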
Vaccinia mCherry: vaccinia inhibition (mCherry reporter); actives 0.63% (n = 310,000); Potency, µM (top dose mostly 36.5 µM), for inactives: at the highest dose activity change, negative = inhibition, usual class: inhibitors; AID 720579; Vaccinia virus mCherry reporter infection, fluorescence; calls by dose curve; tested in A549 cells; also: potency is read from the fitted curve at half-maximal effect; nearly all actives have a fitted effect of over 35% in size
LmPK inhibitor: LmPK (Leishmania mexicana) enzyme inhibition; Q27686; purified LmPK, Kinase-Glo ATP luminescence, 1 h; Potency, µM (series often up to 57.5 µM), inactives show top-dose activity change, negative = inhibition, usual class: inhibitors; actives 0.37% (n = 290,000); also: potency is read from the fitted curve at half-maximal effect
Target sequence (Q27686 whole entry, looked up): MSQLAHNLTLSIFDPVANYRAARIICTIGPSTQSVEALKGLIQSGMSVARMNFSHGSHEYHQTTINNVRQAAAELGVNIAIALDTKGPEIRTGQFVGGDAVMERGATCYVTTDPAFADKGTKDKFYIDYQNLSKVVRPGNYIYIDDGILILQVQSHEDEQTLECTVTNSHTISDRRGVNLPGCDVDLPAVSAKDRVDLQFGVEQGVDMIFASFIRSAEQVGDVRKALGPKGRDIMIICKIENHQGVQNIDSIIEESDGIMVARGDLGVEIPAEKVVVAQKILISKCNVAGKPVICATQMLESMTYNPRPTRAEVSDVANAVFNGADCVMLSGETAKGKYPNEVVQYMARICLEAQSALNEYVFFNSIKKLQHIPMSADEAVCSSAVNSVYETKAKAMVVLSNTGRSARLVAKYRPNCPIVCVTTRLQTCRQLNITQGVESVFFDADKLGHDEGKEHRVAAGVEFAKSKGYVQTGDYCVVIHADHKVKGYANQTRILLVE
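ATP generated from ADP (0.1 mM) and PEP (0.5 mM) by 0.1 nM LmPK over 1 h at room temperature (pH 7.2 imidazole buffer) was detected by coupled luciferase luminescence. Values were normalized to uninhibited and no-enzyme wells.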
An asterisk follows results filed as active; i = inactive; ? = inconclusive; / = no result given; ! = not confirmed by another sample. A selection: hits, their analogues and other compounds. The true share with any hit is near 5%. Unless noted, calls follow the shape of the dose curve; as a rule, active = well fitted curve in the direction sought with a large enough effect; inconclusive = small, poorly fitted or top-dose-only effect, or another doubt; inactive = no such curve, though single readings can be large; an effect the other way counts as inactive or inconclusive. % is scaled to controls: 0 for no effect and ±100 for the full control effect.

SMILES | Vaccinia Venus | Tb PYK inh | HCMV inh | Vaccinia mCherry | LmPK inhibitor
Cc1nn(-c2ccccc2)c(C)c1NC(=O)COC(=O)c1ccc(NC(=O)CC#N)cc1 | -1% | -5% | -68* | -8% | /
CCOc1ccc(NC(=O)/C=C\C(=O)N(c2ccc(C(C)C)cc2)C(C(=O)NCc2ccco2)c2ccc(F)cc2)cc1 (stereo not given) | ? | 6% | -61* | -24% | /
CCSC1=C(C#N)C(c2ccccc2OC)CC(=O)N1 (stereo not given) | -18% | 1% | -75* | i | 1%
O=C1C2C3C=CC(C3)C2C(=O)N1c1ccc(N2CCN(c3ccccn3)CC2)c([N+](=O)[O-])c1 (stereo not given) | / | -1% | -66* | / | -1%
O=C(Cn1ncc(Cl)c(Cl)c1=O)NC1CCS(=O)(=O)C1 (stereo not given) | / | 2% | -63* | / | -1%
Cc1ccc2nc(-c3ccccn3)c(NC3CCCC3)n2c1 | -28% | 3% | -66* | 13µM* | -1%
O=C(NC1CCCC1)C(NS(=O)(=O)c1cccc2nsnc12)c1ccccc1 (stereo not given) | / | -2% | 27 | / | 1%
CCCc1nc2oc3c(NCCN(C)C)ncnc3c2c2c1CCCC2 | / | -1% | 34 | / | 0%
O=c1cc(-c2ccccc2Cl)oc2c([N+](=O)[O-])c(O)cc(O)c12 | ? | 5% | -72* | i | 7%
Cc1ccnc(N/C=C(/NC(=O)c2ccccc2)C(=O)N/N=C\c2ccc(F)cc2)n1 | -17% | 0% | 0 | / | -1%
CC1CCc2[nH]c3ccc(C(=O)N(C)CC(=O)Nc4ccccc4C(F)(F)F)cc3c2C1 (stereo not given) | -29% | -2% | -88* | -5% | /
CC1=NN(C(N)=S)C(C)(C)C1 | / | -1% | -5 | / | -6%
COCCN(C(=O)CCl)C(C(=O)NC1CCCCC1)c1ccccc1C (stereo not given) | ? | -7% | -98* | ? | 1%
C/C(N)=C(/C#N)C(=O)CSc1nc2ccccc2c(=O)n1Cc1ccc(C)cc1 | ? | -3% | ? | -30% | 9%
O=C(CSCc1nc2ccccc2[nH]1)Nc1ccc2ccccc2c1 | / | 2% | 0 | / | 3%
COc1ccc(N(C(=O)CNC(=O)c2ccco2)C(C(=O)NC2CCCCC2)c2cccnc2)cc1 (stereo not given) | -9% | -8% | -8 | i | -23%
Cc1ccc(Cl)cc1N1CCN(C(=O)Cn2cnc3onc(-c4ccc(F)cc4)c3c2=O)CC1 | 5% | -1% | 7 | 1% | /
CNc1nc(N/N=C/c2cc3c(cc2[N+](=O)[O-])OCO3)nc(Nc2ccccc2)n1 | / | -16% | -99* | / | -6%
C[C@@H]1CN([C@@H](C)CO)C(=O)c2cc(NC(=O)Nc3ccc4c(c3)OCO4)ccc2O[C@@H](C)CCCCO[C@@H]1CN(C)CC1CCCCC1 | / | / | -20 | / | /
CC(C)n1c(SCC(=O)Nc2nc3c(s2)CCCC3)nc2c1c(=O)n(C)c(=O)n2C | -2% | 0% | -60* | -4% | 11%
CCC(=O)C1=C(c2ccc(C)cc2)N(C(=O)CC)n2c(nnc2C2CCCCC2)S1 | -27% | 3% | 12 | ? | /
Cc1ccc(C(=O)NC(C)c2ccccc2)cc1S(=O)(=O)N1CCOCC1 (stereo not given) | -6% | -5% | -20 | -11% | 0%
Cc1cccc(-n2c(Cc3ccccc3)nnc2SCc2ccc([N+](=O)[O-])cc2)c1 | -20% | -1% | -70* | -10% | 4%
CCc1cccc(CC)c1NC(=S)NCCc1ccc(O)c(O)c1 | / | -19% | -14 | / | 2%
Cc1ccnc2cc(Cl)cc(Cl)c12 | -7% | / | / | -10% | /
SMILES | Vaccinia Venus | Tb PYK inh | HCMV inh | Vaccinia mCherry | LmPK inhibitor
Cc1ccccc1-c1nn2c(=O)cc(CN3CCN(C(=O)/C=C/c4ccccc4)CC3)nc2s1 | -28% | -6% | 6 | -29% | /
O=C(Nc1nnc(S(=O)(=O)N2CCCc3ccccc32)s1)c1ccccc1 | -14% | -8% | 2 | -13% | /
COc1ccc(-c2nn(C)c3sc(C(=O)Nc4cccc(F)c4)cc23)cc1OC | -9% | 2% | -85* | -17% | /
O=C(Nc1nc(-c2ccccn2)cs1)c1ccc2c(c1)OCCO2 | ? | 2% | -27 | 11µM* | 4%
O=C(c1ccc2c(c1)OCO2)N(Cc1cccs1)C1(C(=O)NC2CCCCC2)CCCCC1 | ? | 6% | ? | 16µM* | 1%
O=C(Nc1cccc(F)c1)C1CCCN(C(=O)c2ccc(Cl)cc2)C1 (stereo not given) | / | -6% | ? | / | /
Cc1cccc([C@@H]2[C@@H]3C(=O)N(Cc4ccccc4)C(=O)[C@@H]3[C@]3(Cc4ccccc4)C(=O)N(c4ccc(C(F)(F)F)cc4)C(=O)N23)c1 | -23% | 2% | ? | i | /
COc1cccc(CN(C)C(=O)c2cc(COc3c(F)cccc3F)on2)c1 | -7% | -2% | -7 | i | 7%
CN1CCN(C(=O)CCN2C(=O)/C(=C\c3ccc(F)cc3)SC2=S)CC1 | -16% | 1% | 42 | -1% | /
O=C(CNC(=O)c1ccccc1)N/N=C/c1ccc([N+](=O)[O-])o1 | / | 0% | -80* | / | -1%
O=S(=O)(CCc1nc2ccccc2[nH]1)c1ccc(Cl)cc1 | 1% | 1% | -61* | ? | -24%
COC(=O)c1sc(N2CCCCC2)c(C#N)c1N | -20% | -1% | 9 | ? | 2%
CCOC(=O)c1cc(-c2ccccc2)n(CC(=O)NCc2ccccc2OC)c1C | -12% | 1% | -61* | -13% | /
Cc1ccc(NC(=O)C2CC(O)CN2C(=O)OCc2ccccc2)c(C)c1 (stereo not given) | -10% | -1% | -63* | -3% | -4%
C(=N\Nc1ncnc2sc3c(c12)CCC3)/c1ccncc1 | 10µM* | 2% | ? | 11µM* | -2%
COc1cccc(N2CCN(C(=O)C3CCCN(S(=O)(=O)c4ccc5c(c4)oc(=O)n5C)C3)CC2)c1 (stereo not given) | -20% | 0% | -79*! | -20% | 12%
Cc1cccc(Nc2c([N+](=O)[O-])c(=O)oc3ccccc23)c1 | -8% | -1% | -19 | i | 6%
Cc1cc(C)c2c(C)nn(-c3ccccc3)c2n1 | -10% | -3% | -9 | -11% | 5%

High-throughput results as filed in PubChem.
